Measurements reported in PubChem BioAssay.

assay: JC-1 mitochondrial signal, unstimulated MM1S myeloma – cell-based, JC-1 fluorescence, 24 h, 100 nL compound, profiling panel (AID 1170); details: MM1S mitochondrial potential, higher = more signal; also: test concentration not given here

Row | SMILES | z-score
1 | CCN1C(=O)[C@H]2[C@@H]3C(=CC[C@H]2C1=O)C(=O)[C@H]1O[C@H]1[C@H]3O | -2.82
2 | CC(C)C(=O)N[C@H]1CCCN1C(=O)C=Cc1ccccc1 | -0.0562
3 | CCOC(=O)[C@H](CC(C)C)NC(=O)CCC1CC(OC(=O)NCc2ccc3c(c2)OCO3)CC2(CCCC(COC(=O)NCCC(C)C)O2)O1 (stereo partly drawn) | -0.155
4 | COC(=O)CC=C[C@@H](C)[C@@H](C=NOC[C@@H](O)COCc1ccco1)NS(=O)(=O)c1ccc(C)cc1 | -0.436
5 | CON=C(C)CCN1CCCCc2nc(C)c(C)cc21 | 0.289
6 | CC(=O)OC[C@H]1O[C@H](CCON=C(C)C)C=C[C@@H]1OC(C)=O | -0.57
7 | O=C1CCCC=C1C(O)C1CCCCC1 (stereo not drawn) | 0.327
8 | COC(=O)CC=C[C@@H](C)[C@@H](C=NOC[C@@H](C)[C@H](OCc1ccccc1)C(C)C)OC | -0.93
9 | COC(=O)[C@H](C)NC(=O)CC=C[C@@H](C)[C@@H]1C=C[C@H](O)[C@@H](CO)O1 | -0.463
10 | C[C@@H](c1ccccc1)N1C(=O)[C@H]2[C@H]3[C@H](O)[C@H](O)CC(=NOCc4ccccc4)[C@@H]3CC[C@H]2C1=O | 0.645
11 | O=C1[C@H]2[C@H]3[C@H](O)[C@H](O)CC(=NOC[C@@H](O)COCc4ccco4)[C@@H]3CC[C@H]2C(=O)N1Cc1ccc2c(c1)OCO2 | -1.18
12 | CCCNC(=O)OC[C@H]1O[C@H](CCON=C2C[C@@H](O)[C@@H](O)[C@@H]3[C@@H]4C(=O)N(CC)C(=O)[C@@H]4CC[C@@H]23)C=C[C@@H]1Oc1ccc(OC)cc1 | -0.39
13 | CC(C)CON=C1C[C@@H](O)[C@@H](O)[C@@H]2[C@@H]3C(=O)N(Cc4ccc5c(c4)OCO5)C(=O)[C@@H]3CC[C@@H]12 | -1.49
